Source: PubChem BioAssay (NCI)
“And” between values parts separate entries of the source, which are not always exact repeats. Identical values can stand only once. The panel holds about 83,000 compounds, 20% with a hit somewhere; the sample as a whole holds those more often.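 The test compound was applied at a single concentration to cells in 96-well plates for 48 hours, and percent growth was recorded.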 Values without a mark were called inactive. The source made the active and inactive calls. The calls were made as follows: active = growth percent below 10; inactive = the rest.

Test system: MDA-MB-468 breast
Assay: NCI-60 one-dose screen, 48 h (100 = growth as untreated, 0 = no growth, -100 = all killed)
Settings: 10 µM unless noted

For `CN(C1c2ccccc2Oc2ccccc21)S(=O)(=O)c1cc(Cl)ccc1Cl`, which growth is on record?
The growth was 18.9%.

With `N#CN1CCC[C@H]1C(=O)N1CCc2c(-c3[nH]nc4ncccc34)cccc21` as the compound, how does the growth read?
Its growth is -19% (active).

Which growth does the source give for `CN(C)CCN(Cc1ccccc1)c1ccc2ccccc2n1` here?
Its growth is 92.6%.

With `CNc1nc2c(s1)C(c1cccc(F)c1)CC(=O)N2` (stereo not given) as the compound, how does the growth read?
The growth was 98%.

Which growth does the source give for `CC1Cc2c(Cl)ncnc2N(C)c2ccc(O)cc21` (stereo not given) here?
The growth was -6.93% (active).

With `CCC(O)c1ccc(Br)cc1NC(=O)c1cccc(Cl)c1` (stereo not given) as the compound, how does the growth read?
The growth was 4.57% (active).

For `Cc1cccc2sc(/N=C(\N)C(Br)Br)nc12`, which growth is on record?
Its growth is -33.6% (active).

Which growth does the source give for `c1ccc2c(c1)oc1cc3c(cc12)nnc1cccn13` here?
Its growth is 108%.

With `CCOc1ccc(NC(=O)CSc2oc(-c3ccccc3)nc2S(=O)(=O)c2ccc(C)cc2)cc1` as the compound, how does the growth read?
The growth was 53%.

With `COc1ccccc1NCc1cccn1Cc1ccc(F)cc1` as the compound, how does the growth read?
Its growth is 82.6%.

With `COc1ccc(-c2nn(C(=O)NCCN(C)C)cc2-c2ccncc2)cc1Cl` as the compound, how does the growth read?
The growth was 4.11% (active).

For `COc1cc(C(=O)/C(C)=C/c2c[nH]c3ccccc23)cc(OC)c1OC`, which growth is on record?
The growth was 11.4%.

How did the growth turn out when `COc1ccc(NC(=O)c2sc3nc4c(cc3c2N)CCCC4)cc1` was run?
Its growth is 13.6%.

How did the growth turn out when `COc1ccc([C@@H]2[C@@H](O)C(=O)N2c2cc(OC)c(OC)c(OC)c2)cc1F` was run?
Its growth is -3.08% (active).

`O=C(NC1CCN(Cc2ccccc2)CC1)c1cc(C(=O)NC2CCN(Cc3ccccc3)CC2)cc(C(=O)NC2CCN(Cc3ccccc3)CC2)c1` was tested. Which growth did it give?
Its growth is 84.9%.

How did the growth turn out when `CN(C)CCCOc1cccc(NC2=C(Cl)C(=O)C(Nc3cccc(OCCCN(C)C)c3)=C(Cl)C2=O)c1` was run?
Its growth is -57.3% (active).

Which growth does the source give for `CC(=O)NCC(=O)c1ccc([N+](=O)[O-])cc1` here?
Its growth is 117%.

How did the growth turn out when `O=C(O)C(O)C(O)C(=O)O.[NH-]C1CCCCC1[NH-].[Pt+2]` (stereo not given) was run?
The growth was 95.5%.

`C=CCSc1ccc2c(c1)C(N1CCNCC1)=Nc1ccccc1O2` was tested. Which growth did it give?
Its growth is 27.8% [8.25 µM].

`ClC1C2CC(c3ccccc32)C1Cl` (stereo not given) was tested. Which growth did it give?
The growth was 104%.

For `Oc1cccc2c1NCCC2`, which growth is on record?
Its growth is -8.83% (active).

For `Cc1nc(Nc2ccccn2)sc1C(=O)/C=C/c1ccc(Br)cc1`, which growth is on record?
Its growth is 27.3%.

With `COc1cc2cc(Oc3ccc(NC(=O)c4cccc(C(F)(F)F)c4)cc3)c(C)nc2cc1OCCN(C)C` as the compound, how does the growth read?
Its growth is 81.5%.

For `COc1ccc(-c2nn(-c3cccc(NC(=O)c4ccc(Cl)c(Cl)c4)c3)cc2-c2ccncc2)cc1Cl`, which growth is on record?
The growth was 73.3%.

`Cc1cc(N=Nc2ccc(C)c(N=Nc3cc(C)c(N)cc3N)c2)c(N)cc1N` was tested. Which growth did it give?
The growth was 96.7% and 60.3%.

For `CCCNC(=O)Nc1ccc2cc3ccc(NC(=O)NCCC)cc3nc2c1`, which growth is on record?
Its growth is -52.4% (active).

With `Cc1ccc(-c2onc3c(=O)[nH]nc(-c4ccccc4)c23)cc1` as the compound, how does the growth read?
Its growth is 29.5%.

Which growth does the source give for `CCCNNC(=O)c1ccc(CNC(=O)/C=C/c2ccccc2)cc1` here?
Its growth is 54.5% [2.5 µM].

For `Nc1nc(Cn2c(-c3nonc3N)nc3ccccc32)nc(N2CCCCC2)n1`, which growth is on record?
The growth was 72.8%.

Which growth does the source give for `O=C1C(=O)N(CCCCn2cc(CO)nn2)c2ccccc21` here?
The growth was 98.6%.

Which growth does the source give for `O=C(Nc1ccc(Br)cc1F)c1cc(F)ccc1O` here?
The growth was -0.885% (active).

Which growth does the source give for `Cc1cc(C)c(S(=O)(=O)N2CCN(c3cc4c(cc3F)c(=O)c(C(=O)O)cn4C3CC3)CC2)c(C)c1` here?
The growth was 65.1%.

How did the growth turn out when `CC(C)OC(=O)[C@H](C)N[P@@](=O)(OC[C@@]1(C)O[C@@H](n2cc(F)c(N)nc2=O)C[C@@H]1O[P@](=O)(N[C@@H](C)C(=O)OC(C)C)Oc1ccccc1)Oc1ccccc1` was run?
The growth was 97.9%.

`CCOC(=O)C#Cc1c(C(=O)OCC)nnn1[C@@H]1O[C@H](CO)[C@H]2OC3(CCCCC3)O[C@H]21` was tested. Which growth did it give?
The growth was -19.7% (active).

Which growth does the source give for `COc1cc(C2=NN(C(C)=O)C(c3ccc(N4CCOCC4)cc3)C2)cc(OC)c1OC` (stereo not given) here?
Its growth is 96.7%.

`C=CCOC(=O)C1=C(C)NC(=O)NC1c1c(Cl)n(C)c2ccccc12` (stereo not given) was tested. Which growth did it give?
Its growth is 106%.

`Cc1ccc(-c2nc(SCC(=O)N3CCN(c4cc5c(cc4F)c(=O)c(C(=O)O)cn5C4CC4)CC3)nc(Cl)c2C#N)cc1` was tested. Which growth did it give?
Its growth is 95%.

How did the growth turn out when `COc1cccc(-c2nc3sccn3c2-c2ccnc(NCCNS(=O)(=O)c3ccccc3)n2)c1` was run?
Its growth is 67.4%.

`COc1ccc([C@@H]2[C@@H](Cl)C(=O)N2c2cc(OC)c(OC)c(OC)c2)cc1C` was tested. Which growth did it give?
The growth was 18.9%.

For `Cc1cc(=O)n2n1-c1ccc(Cl)cc1NC(=O)C2`, which growth is on record?
Its growth is 101%.
